IDE exosite inh = exo-site inhibitors of human insulin-degrading enzyme; z-score at 20 µM; 6.3% of 17,000 active; purified IDE, FL-6b probe fluorescence polarization; hits give low values;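 active = z-score of -3 or lower, meaning strong loss of probe binding signal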;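 note: His-tagged human IDE residues 42-1019 made in E. coli with 30 nM FL-6b probe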
Target sequence (P14735 42-1019 limits assumed): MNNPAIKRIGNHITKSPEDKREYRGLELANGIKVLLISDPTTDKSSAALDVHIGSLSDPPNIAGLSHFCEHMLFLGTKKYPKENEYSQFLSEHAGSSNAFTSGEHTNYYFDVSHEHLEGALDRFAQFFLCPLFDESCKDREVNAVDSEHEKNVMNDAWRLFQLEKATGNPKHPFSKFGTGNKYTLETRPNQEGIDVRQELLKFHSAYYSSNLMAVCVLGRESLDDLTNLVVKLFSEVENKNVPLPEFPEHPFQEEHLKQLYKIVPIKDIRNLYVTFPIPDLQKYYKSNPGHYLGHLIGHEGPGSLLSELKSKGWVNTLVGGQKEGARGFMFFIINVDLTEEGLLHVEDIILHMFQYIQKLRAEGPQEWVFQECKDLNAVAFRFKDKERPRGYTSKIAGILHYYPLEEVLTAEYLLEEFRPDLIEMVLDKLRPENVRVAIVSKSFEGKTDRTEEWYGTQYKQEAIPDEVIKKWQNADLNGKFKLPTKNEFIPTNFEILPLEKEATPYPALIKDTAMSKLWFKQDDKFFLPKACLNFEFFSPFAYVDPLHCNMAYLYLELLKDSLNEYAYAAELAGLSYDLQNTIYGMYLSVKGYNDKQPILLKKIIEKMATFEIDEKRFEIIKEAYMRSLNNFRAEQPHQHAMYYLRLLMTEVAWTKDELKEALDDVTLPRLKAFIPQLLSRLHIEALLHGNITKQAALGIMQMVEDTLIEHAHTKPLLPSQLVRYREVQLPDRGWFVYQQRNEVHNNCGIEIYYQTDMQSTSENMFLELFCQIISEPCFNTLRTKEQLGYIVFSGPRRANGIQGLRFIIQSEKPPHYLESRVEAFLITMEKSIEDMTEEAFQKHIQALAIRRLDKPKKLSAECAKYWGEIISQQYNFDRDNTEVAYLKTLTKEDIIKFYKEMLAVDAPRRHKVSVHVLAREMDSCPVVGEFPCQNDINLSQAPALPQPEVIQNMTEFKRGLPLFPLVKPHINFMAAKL
An asterisk follows results filed as active; ! = a repeat was not active. Shown is part of a subset that was picked to be rich in hits.

SMILES	IDE exosite inh
CS(=O)(=O)N1CC(=O)N2[C@H](C1)[C@@H](c1ccc(C#Cc3ccc(F)cc3)cc1)[C@@H]2CO	-0.0162
Cc1cccc(-c2ccc([C@@H]3[C@H]4CN(CCC(F)(F)F)CCCCN4[C@H]3CO)cc2)c1	-0.0492
N#C[C@H]1[C@H](c2ccccc2)[C@H](CO)N1S(=O)(=O)c1ccc(-c2ccccc2)cc1	-0.541
O=C(C[C@@H]1CC[C@@H]2[C@H](COC[C@@H](O)CN2Cc2cc(F)ccc2F)O1)NCc1ccc(Oc2ccccc2)cc1	0.207
Cc1ccccc1-c1ccc([C@@H]2[C@H]3CN(C(=O)c4cccnc4)CCCCN3[C@H]2CO)cc1	-7.33*
CN(C)C(=O)c1ccc(-c2ccccc2[C@@H]2[C@@H](CO)N(C(=O)C3CC3)[C@H]2C#N)cc1	-0.735
O=C(CC1CC1)N1CC(=O)N2[C@H](CO)[C@@H](c3ccc(-c4ccccc4)cc3)[C@@H]2C1	-5.85*
O=C(Nc1cc(F)ccc1F)N[C@@H]1CC[C@H](CC(=O)N2CCc3ccccc3C2)O[C@@H]1CO	1.32
N#C[C@H]1[C@@H](c2ccccc2-c2ccc(F)cc2)[C@H](CO)N1C(=O)Cc1ccccc1	4.17
COc1cccc(-c2ccc([C@H]3[C@@H](C#N)N(C(=O)c4ccccn4)[C@@H]3CO)cc2)c1	-4.3*
O=C(Nc1ccc(F)cc1)N1CC(=O)N2[C@H](CO)[C@@H](c3ccc(-c4cccc(F)c4)cc3)[C@H]2C1	-1.25
COc1ccc(-c2ccc([C@@H]3[C@@H](CO)N4C(=O)CN(C(=O)C5CCCC5)C[C@@H]34)cc2)cc1	-0.907
O=C(C[C@H]1CC[C@@H]2[C@H](COC[C@@H](O)CN2Cc2nccs2)O1)NCc1ccccc1Cl	0.505
Cc1cccc(S(=O)(=O)N2C[C@@H]3N[C@H](C2)C3c2ccc(-c3cncnc3)cc2)c1 (stereo partly specified)	0.0923
CCCC#Cc1ccc([C@H]2[C@H](CO)N3C(=O)CN(C(=O)NC4CCCC4)C[C@@H]23)cc1	-2.97
CN1C(=O)c2cc(NC(=O)c3cccc(C(F)(F)F)c3)ccc2OC[C@@H]2O[C@H](CC(=O)NCCN3CCCC3)CC[C@@H]21	-1.33
CCS(=O)(=O)N1CC(=O)N2[C@H](CO)[C@H](c3ccc(-c4ccc(F)cc4)cc3)[C@@H]2C1	2.46
C[C@@H]1CN([C@@H](C)CO)C(=O)c2ccccc2-c2ccccc2CO[C@@H]1CN(C)Cc1cccnc1	-0.684
O=C(c1cccc(F)c1)N1CC(=O)N2[C@@H](CO)[C@@H](c3ccc(-c4ccccc4F)cc3)[C@@H]2C1	-1.15
C/C=C/c1ccc([C@@H]2[C@H](C#N)N(c3nc(CC)cs3)[C@H]2CO)cc1	0.955
O=C(c1ccncc1)N1CC(=O)N2[C@H](CO)[C@@H](c3ccc(C#CCC4CCCC4)cc3)[C@H]2C1	2.64
OC[C@H]1[C@@H](c2ccc(/C=C/c3ccccc3)cc2)[C@@H]2CN(Cc3ccncc3)CCCCN12	-7.94*
COc1cccc(-c2ccc([C@@H]3[C@H](CO)N4C(=O)CN(C(=O)c5cccnc5)C[C@@H]34)cc2)c1	-1.57
O=C(C1CC1)N1CC(=O)N2[C@H](CO)[C@H](c3ccc(-c4ccccc4F)cc3)[C@H]2C1	-7.85*
CN(C)C(=O)c1cccc(-c2ccc([C@H]3[C@@H](CO)N4CCCCN(CCC(F)(F)F)C[C@@H]34)cc2)c1	1.91
SMILES	IDE exosite inh
CN(C)C(=O)c1cccc(-c2ccccc2[C@@H]2[C@@H](CO)N(C(=O)C3CCC3)[C@H]2C#N)c1	2.09
CCC(=O)N1CC2(C1)[C@H](c1ccccc1)[C@@H](CO)N2CC1CC1	1.7
Cn1cnc(S(=O)(=O)N[C@@H]2CC[C@H](CC(=O)NCC3CCCCC3)O[C@@H]2CO)c1	0.985
CCCNC(=O)N1CC(=O)N2[C@H](C1)[C@@H](c1ccc(C#Cc3ccc(F)cc3)cc1)[C@@H]2CO	1.16
CCS(=O)(=O)N1CCCCN2[C@H](CO)[C@H](c3ccc(-c4ccc(C(=O)N(C)C)cc4)cc3)[C@@H]2C1	-1.19
CCS(=O)(=O)N1CC(=O)N2[C@H](CO)[C@@H](c3ccc(-c4cccc(F)c4)cc3)[C@H]2C1	0.168
O=S(=O)(c1cccs1)N1CCCCN2[C@H](C1)[C@H](c1ccc(/C=C/c3ccccc3)cc1)[C@@H]2CO	-0.702
COCC(=O)N1CC(=O)N2[C@@H](CO)[C@@H](c3ccc(Br)cc3)[C@@H]2C1	4.05
C/C=C/c1ccccc1[C@@H]1[C@@H](CO)N(C(=O)Cc2ccccn2)[C@H]1C#N	-0.564
Cc1noc(C)c1C(=O)N(C)C[C@@H]1OCc2ccccc2-c2ccccc2C(=O)N([C@H](C)CO)C[C@H]1C	-0.0373
Cn1cnc(S(=O)(=O)N2CCCCN3[C@H](CO)[C@@H](c4ccc(-c5ccccc5F)cc4)[C@@H]3C2)c1	-11.3*
Cc1ccccc1-c1ccc(C2[C@H]3CNC[C@@H]2N3S(=O)(=O)c2cn(C)cn2)cc1 (stereo partly specified)	-4.9*
O=C(c1ccccn1)N1CC(=O)N2[C@H](C1)[C@H](c1ccc(C#CC3CCCC3)cc1)[C@@H]2CO	2.91
CCS(=O)(=O)N1CC(=O)N2[C@H](CO)[C@H](c3ccc(-c4ccccc4)cc3)[C@@H]2C1	1.6
COc1ccc2c3c([nH]c2c1)[C@H](CO)N(Cc1ccccn1)CC31CCN(C(C)=O)CC1	-2.83
COc1ccc(C#Cc2ccc([C@@H]3[C@H](CO)N4CCCCN(Cc5ccncc5)C[C@@H]34)cc2)cc1	1.17
COc1cc(CN2[C@@H]3CNC[C@H]2C3c2ccc(-c3ccccc3)cc2)cc(OC)c1 (stereo partly specified)	-2.36
COc1cccc(S(=O)(=O)N2CCCCN3[C@H](CO)[C@@H](c4ccc(-c5cccnc5)cc4)[C@@H]3C2)c1	-3.53*
COc1ccc(C#Cc2ccc3c(c2)[C@H]2[C@H](CCN2C(=O)Nc2ccc(C(F)(F)F)cc2)[C@@H](CO)N3C)cc1	2.36
COCC(=O)N1CC(=O)N2[C@H](CO)[C@@H](c3ccc(-c4cccnc4)cc3)[C@@H]2C1	2.03
N#C[C@H]1[C@@H](c2ccccc2-c2ccc(F)cc2)[C@@H](CO)N1c1ncc(-c2ccccc2)s1	3.87
COc1cccc(-c2ccc([C@@H]3[C@@H](CO)N4CCCCN(S(=O)(=O)c5cccs5)C[C@H]34)cc2)c1	0.672
CCS(=O)(=O)N1CCCCN2[C@H](CO)[C@H](c3ccc(-c4ccccc4F)cc3)[C@@H]2C1	1.17
OC[C@H]1[C@H](c2ccc(C#Cc3ccccc3F)cc2)[C@H]2CN(CC3CCOCC3)CCCCN21	-0.279
CNC[C@H]1Oc2cc(C3=CCCC3)ccc2S(=O)(=O)N([C@H](C)CO)C[C@@H]1C	-0.533
CN1C(=O)c2cc(NC(=O)c3cccc(Cl)c3)ccc2OC[C@H]2O[C@@H](CC(=O)NC3CCCCC3)CC[C@H]21	1.19
COc1cccc(S(=O)(=O)N2C[C@@H]3N[C@H](C2)C3c2ccc(-c3ccccc3C)cc2)c1 (stereo partly specified)	-9.86*!
COc1ccc(-c2ccccc2[C@H]2[C@@H](C#N)N(C(=O)C3CC3)[C@H]2CO)cc1	2.99
O=C(NC1CCCCC1)N1CC(=O)N2[C@H](CO)[C@@H](c3ccc(/C=C/c4ccccc4)cc3)[C@H]2C1	-4.42*
